Measured values: the supplement of paper PMC11732987, “Enantioselective OTUD7B fragment discovery through chemoproteomics screening and high-throughput optimisation” (Communications Chemistry, 2025)

How the values were obtained:
Assay in all cases: log2 ratio of Biotin-Ahx-Ub-VS probe labelling (fragment/DMSO); higher = less target engagement (more negative = stronger competition), active = hit call of the paper (q ≤ 0.05, log2 ratio ≤ -1)
Conditions in all cases: compound concentration: 200 uM; treatment time: 3 h
USP34 = USP34 (UniProt Q70CQ2)
Sequence of USP34 (Q70CQ2 whole entry, the tested form may be a part): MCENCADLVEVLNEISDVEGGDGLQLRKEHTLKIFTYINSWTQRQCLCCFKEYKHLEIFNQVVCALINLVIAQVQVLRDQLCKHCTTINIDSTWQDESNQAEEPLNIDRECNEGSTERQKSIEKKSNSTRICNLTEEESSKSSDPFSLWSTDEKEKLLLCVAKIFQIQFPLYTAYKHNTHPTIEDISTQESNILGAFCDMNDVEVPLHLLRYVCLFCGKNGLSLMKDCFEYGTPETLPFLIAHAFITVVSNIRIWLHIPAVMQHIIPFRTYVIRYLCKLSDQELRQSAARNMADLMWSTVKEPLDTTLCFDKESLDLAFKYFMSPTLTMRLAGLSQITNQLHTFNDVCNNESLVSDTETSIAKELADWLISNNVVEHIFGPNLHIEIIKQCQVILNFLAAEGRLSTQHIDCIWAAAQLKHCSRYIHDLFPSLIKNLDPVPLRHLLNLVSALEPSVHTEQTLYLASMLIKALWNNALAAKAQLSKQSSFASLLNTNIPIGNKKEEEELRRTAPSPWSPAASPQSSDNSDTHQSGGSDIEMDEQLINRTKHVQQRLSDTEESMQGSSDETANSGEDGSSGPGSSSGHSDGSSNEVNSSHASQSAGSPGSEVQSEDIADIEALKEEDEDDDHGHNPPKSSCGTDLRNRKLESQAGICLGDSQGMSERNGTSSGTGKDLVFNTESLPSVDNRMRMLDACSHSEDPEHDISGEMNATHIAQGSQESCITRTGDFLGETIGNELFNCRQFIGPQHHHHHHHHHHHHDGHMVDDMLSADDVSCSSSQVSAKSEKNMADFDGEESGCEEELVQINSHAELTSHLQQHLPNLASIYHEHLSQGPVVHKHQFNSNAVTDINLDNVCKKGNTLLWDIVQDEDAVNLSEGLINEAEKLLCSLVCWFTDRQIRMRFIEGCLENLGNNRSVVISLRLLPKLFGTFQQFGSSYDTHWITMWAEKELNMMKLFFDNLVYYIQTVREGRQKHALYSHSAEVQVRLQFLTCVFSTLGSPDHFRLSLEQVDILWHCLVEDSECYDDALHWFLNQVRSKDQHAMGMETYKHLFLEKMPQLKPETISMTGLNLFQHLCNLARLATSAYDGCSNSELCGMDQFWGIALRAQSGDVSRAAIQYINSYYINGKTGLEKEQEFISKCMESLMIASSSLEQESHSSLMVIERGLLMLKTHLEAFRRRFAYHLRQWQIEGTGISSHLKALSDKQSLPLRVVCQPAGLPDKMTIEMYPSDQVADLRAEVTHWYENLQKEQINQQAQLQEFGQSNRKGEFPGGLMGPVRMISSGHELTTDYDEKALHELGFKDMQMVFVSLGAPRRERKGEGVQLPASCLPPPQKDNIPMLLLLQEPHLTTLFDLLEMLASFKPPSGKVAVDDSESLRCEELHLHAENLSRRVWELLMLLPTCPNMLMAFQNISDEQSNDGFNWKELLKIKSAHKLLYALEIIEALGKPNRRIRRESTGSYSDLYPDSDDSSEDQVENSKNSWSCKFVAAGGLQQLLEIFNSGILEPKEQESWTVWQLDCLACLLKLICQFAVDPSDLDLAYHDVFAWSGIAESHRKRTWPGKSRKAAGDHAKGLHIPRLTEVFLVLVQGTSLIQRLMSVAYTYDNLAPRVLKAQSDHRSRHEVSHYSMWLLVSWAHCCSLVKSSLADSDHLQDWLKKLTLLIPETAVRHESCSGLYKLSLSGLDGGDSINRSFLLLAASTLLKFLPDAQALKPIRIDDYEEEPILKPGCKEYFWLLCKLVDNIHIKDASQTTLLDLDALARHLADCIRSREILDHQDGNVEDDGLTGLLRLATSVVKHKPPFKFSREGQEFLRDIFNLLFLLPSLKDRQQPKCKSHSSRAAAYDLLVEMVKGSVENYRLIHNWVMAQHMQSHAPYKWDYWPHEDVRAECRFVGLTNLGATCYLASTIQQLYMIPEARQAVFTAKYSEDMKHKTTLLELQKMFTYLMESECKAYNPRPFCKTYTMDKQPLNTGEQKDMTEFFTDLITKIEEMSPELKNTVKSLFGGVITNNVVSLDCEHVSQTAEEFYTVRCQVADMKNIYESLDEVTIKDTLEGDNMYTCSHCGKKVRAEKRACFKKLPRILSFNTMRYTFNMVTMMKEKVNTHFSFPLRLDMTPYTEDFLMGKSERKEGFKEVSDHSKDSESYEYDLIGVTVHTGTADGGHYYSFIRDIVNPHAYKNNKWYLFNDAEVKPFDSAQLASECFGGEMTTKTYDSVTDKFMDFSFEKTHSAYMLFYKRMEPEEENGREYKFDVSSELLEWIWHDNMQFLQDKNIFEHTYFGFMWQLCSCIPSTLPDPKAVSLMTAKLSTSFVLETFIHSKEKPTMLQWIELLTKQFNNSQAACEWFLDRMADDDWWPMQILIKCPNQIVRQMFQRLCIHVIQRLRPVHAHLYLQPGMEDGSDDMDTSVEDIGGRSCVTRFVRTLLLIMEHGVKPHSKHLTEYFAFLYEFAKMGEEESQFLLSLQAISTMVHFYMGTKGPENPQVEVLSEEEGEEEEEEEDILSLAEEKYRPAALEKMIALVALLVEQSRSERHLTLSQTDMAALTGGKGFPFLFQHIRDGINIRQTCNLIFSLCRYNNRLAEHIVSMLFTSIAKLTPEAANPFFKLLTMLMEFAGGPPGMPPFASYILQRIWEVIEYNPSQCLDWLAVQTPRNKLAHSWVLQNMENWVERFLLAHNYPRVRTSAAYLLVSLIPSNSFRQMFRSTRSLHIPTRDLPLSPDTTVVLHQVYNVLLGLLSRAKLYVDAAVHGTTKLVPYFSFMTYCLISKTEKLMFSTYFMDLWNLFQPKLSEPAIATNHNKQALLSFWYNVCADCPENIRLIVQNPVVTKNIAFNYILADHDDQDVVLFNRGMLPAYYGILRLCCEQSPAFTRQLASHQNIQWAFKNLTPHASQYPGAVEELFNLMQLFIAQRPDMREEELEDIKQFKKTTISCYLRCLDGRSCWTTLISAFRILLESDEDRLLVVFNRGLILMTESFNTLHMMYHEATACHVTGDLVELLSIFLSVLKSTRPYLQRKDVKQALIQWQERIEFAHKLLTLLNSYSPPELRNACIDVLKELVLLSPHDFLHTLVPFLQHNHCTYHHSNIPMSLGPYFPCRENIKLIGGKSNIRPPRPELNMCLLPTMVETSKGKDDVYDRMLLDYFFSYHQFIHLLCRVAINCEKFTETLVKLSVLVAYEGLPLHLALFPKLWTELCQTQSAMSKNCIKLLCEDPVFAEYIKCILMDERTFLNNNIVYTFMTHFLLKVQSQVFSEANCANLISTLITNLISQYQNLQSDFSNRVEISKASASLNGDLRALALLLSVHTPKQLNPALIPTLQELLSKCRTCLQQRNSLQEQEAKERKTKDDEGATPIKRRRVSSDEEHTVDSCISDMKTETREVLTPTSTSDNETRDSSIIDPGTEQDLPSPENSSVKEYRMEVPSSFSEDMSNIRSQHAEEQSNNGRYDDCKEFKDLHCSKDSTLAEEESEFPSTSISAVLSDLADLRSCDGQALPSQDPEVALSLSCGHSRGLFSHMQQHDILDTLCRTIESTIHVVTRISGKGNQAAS
Method in brief: (§1)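 The table lists average log2 ratios of fragment over vehicle, from an unpaired t-test on global-median-normalised Spectronaut label-free quantities. Proteins with ≥2 unique peptides were used. Samples were HEK293T lysate (495 µg) treated in triplicate with fragment at 200 µM or vehicle for 3 h, then with Biotin-Ahx-Ub-VS (0.5 µM final) for 1 h, with labelled DUBs NeutrAvidin-enriched and run by diaPASEF LC-MS/MS.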

USP36 = target: T1, USP36 (UniProt Q9P275)
T1 sequence (whole entry): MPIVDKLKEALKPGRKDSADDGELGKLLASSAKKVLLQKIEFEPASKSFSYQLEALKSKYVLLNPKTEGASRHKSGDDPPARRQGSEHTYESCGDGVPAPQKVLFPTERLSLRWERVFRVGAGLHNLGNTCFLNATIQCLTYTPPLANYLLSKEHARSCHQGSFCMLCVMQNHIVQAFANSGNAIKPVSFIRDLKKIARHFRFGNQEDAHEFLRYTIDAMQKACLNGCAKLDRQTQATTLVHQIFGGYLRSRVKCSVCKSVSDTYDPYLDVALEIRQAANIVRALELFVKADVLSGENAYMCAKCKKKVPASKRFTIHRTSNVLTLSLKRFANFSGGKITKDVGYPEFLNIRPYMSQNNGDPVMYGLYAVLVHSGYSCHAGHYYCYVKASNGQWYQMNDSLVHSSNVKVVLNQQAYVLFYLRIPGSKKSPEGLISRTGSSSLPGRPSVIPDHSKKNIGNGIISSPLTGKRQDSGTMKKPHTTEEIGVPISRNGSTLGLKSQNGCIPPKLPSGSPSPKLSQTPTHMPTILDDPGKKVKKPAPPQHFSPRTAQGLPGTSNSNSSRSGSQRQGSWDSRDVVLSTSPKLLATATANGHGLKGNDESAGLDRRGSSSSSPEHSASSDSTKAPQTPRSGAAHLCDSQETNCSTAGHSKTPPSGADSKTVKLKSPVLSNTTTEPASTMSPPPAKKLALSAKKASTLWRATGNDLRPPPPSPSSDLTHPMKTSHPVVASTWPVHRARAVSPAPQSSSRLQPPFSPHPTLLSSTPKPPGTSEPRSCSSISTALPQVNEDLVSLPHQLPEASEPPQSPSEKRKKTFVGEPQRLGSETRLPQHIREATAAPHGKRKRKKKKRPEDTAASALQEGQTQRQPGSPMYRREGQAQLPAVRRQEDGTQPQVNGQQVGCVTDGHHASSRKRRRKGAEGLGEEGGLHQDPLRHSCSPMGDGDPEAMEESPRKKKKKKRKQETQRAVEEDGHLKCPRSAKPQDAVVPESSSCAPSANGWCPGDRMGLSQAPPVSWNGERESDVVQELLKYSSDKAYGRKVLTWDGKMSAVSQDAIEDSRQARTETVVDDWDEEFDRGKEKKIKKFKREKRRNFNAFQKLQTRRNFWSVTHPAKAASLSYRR
Method in brief: as §1

USP38 = target: T2, USP38 (UniProt Q8NB14)
T2 sequence (whole entry): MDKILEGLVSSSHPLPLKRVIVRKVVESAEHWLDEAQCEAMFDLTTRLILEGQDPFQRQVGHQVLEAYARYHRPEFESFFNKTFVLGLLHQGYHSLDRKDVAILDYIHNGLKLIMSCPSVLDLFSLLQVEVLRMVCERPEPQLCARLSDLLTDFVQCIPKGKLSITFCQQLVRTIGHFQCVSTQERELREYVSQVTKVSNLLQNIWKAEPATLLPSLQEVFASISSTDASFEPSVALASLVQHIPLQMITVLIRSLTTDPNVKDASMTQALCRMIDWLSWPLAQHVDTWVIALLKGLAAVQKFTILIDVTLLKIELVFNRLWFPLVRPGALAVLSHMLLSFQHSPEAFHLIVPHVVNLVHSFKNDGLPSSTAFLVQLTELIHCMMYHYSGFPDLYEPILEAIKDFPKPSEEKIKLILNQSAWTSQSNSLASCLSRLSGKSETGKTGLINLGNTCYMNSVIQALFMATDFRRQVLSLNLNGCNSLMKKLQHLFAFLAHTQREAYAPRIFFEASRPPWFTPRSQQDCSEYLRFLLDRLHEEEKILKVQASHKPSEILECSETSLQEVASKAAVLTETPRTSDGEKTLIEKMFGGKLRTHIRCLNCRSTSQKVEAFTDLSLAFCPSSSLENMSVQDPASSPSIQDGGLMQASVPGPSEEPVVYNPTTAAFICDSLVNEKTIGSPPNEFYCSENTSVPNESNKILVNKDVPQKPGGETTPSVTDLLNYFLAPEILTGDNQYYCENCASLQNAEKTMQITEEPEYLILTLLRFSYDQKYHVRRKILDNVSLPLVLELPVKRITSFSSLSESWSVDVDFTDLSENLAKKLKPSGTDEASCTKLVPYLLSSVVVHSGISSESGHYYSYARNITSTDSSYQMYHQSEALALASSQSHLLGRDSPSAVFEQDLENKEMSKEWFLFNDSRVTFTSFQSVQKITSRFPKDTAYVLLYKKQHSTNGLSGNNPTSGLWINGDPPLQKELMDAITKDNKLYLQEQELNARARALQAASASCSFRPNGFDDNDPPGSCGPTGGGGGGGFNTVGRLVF
Method in brief: as §1

USP39 = target: T3, USP39 (UniProt Q53GS9)
T3 sequence (whole entry): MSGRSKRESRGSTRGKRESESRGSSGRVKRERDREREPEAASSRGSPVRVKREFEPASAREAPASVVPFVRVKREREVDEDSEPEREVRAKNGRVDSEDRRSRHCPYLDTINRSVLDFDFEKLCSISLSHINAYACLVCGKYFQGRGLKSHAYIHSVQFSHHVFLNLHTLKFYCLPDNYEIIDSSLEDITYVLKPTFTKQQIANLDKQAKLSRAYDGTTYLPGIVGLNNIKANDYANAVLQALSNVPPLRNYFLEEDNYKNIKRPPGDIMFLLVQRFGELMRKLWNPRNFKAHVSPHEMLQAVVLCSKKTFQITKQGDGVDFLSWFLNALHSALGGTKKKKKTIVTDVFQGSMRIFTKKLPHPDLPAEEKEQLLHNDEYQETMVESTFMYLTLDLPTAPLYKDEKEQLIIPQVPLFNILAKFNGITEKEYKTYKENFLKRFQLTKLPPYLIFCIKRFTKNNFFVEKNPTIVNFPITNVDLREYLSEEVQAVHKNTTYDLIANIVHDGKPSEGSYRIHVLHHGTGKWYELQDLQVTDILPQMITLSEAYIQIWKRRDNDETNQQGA
Method in brief: as §1

USP4 = target: T4, USP4 (UniProt Q13107)
T4 sequence (whole entry): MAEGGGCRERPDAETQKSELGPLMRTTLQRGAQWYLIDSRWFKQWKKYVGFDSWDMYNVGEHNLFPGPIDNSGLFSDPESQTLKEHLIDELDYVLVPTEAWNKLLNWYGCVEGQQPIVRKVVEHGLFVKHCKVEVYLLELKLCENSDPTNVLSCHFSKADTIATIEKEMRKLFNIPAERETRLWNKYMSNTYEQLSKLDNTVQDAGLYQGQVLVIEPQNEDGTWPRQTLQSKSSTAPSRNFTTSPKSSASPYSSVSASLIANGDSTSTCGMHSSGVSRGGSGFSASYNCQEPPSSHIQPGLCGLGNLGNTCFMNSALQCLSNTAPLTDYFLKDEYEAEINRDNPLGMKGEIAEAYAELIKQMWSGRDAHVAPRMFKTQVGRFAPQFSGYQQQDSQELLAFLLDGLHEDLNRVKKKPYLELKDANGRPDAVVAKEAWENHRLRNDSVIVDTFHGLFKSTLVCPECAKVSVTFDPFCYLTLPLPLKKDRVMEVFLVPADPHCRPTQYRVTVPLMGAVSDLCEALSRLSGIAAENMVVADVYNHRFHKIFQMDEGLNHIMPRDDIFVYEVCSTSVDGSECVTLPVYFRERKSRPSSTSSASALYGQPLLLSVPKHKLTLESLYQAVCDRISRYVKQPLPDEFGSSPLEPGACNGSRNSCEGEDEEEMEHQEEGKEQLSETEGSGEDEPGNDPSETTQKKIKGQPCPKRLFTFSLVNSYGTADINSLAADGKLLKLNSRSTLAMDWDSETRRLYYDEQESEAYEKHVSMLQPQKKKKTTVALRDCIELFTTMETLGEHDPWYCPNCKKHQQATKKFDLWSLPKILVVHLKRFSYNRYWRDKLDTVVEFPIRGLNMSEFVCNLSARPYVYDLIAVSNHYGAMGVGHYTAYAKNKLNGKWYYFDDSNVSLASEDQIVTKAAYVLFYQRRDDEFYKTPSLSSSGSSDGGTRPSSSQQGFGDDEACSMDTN
Method in brief: as §1

Measured: log2 ratio of Biotin-Ahx-Ub-VS probe labelling

O=C(CCl)Nc1cccc(C(=O)N2CCSCC2)c1
inactive: USP34 -0.185 | USP36 0.0297 | USP38 -0.0941 | USP39 0.29 | USP4 -0.272
